Screening results as filed in PubChem BioAssay.
MPTP block: inhibitors of mitochondrial permeability transition pore. isolated mouse mitochondria, Ca2+ swelling absorbance, 30 min. inhibition, % at 10 µM. 1.4% of 360,000 active;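 active means inhibition of 50% or more, scaled per plate between neutral and stimulator controls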
Beta cell apopt: beta cell apoptosis inhibition; INS-1E cytokine-induced death, ATP luminescence, 48 h; percent of positive-control rescue, neutral wells zero; AID 435005; protection from apoptosis, % (concentration not given with the values); 0.8% of 300,000 active;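 active means Every replicate reaches about 75%, or at least half do and their mean reaches it too, limit read from the data; inconclusive means At least half of replicates reach the limit but their mean does not; inactive means Under half of replicates reach the limit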;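 further: higher means more ATP so stronger rescue from cytokine killing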
SKKanGAS inh: SKKanGAS growth inhibition | S. pyogenes SKKanGAS, kanamycin growth, BacTiter-Glo, 6 h | inhibition, % at 7.5 µM | 1.3% of 300,000 active;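 active means mean replicate score, as percent of positive control median, at least 50; inconclusive means mean below 50 but one replicate at or above 50; inactive means mean and every replicate below 50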;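 further: strain carries kanamycin resistance gene driven by streptokinase promoter and grows in 40 µg/ml kanamycin; loss of luminescence reflects streptokinase promoter inhibition or plain growth inhibition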
CSC inhib: blocks cancer stem cells; cancer stem cell-like cells viability, luminescence; inhibition, % at 7.5 µM; 1.1% of 300,000 active; in the data active means inhibition above about 75%; inconclusive means no clear call, values can overlap the other calls; tested in HMLE shEcad cells
NR3A LBD binder: NR3A (human) ligand-binding domain modulation. NR3A LBD differential scanning fluorimetry, Tm shift; 0% = protein alone, 100% = glycine-bound protein. Tm shift relative to glycine control, % at 25 µM. 2.5% of 340,000 active. AID 1259313;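 active means melting temperature shift of at least 10% of the positive control shift, at one fixed dose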
Mdm2 MdmX PPI: disrupts the human Mdm2-MdmX interaction; O15151+Q00987; SaOS-2 split-luciferase Mdm2/MdmX complementation, luminescence; inhibition, % at 8 µM; 3% of 330,000 active; AID 485346;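 active means inhibition of at least 50% at 8 µM in the primary screen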
Target sequence (O15151 whole entry, looked up): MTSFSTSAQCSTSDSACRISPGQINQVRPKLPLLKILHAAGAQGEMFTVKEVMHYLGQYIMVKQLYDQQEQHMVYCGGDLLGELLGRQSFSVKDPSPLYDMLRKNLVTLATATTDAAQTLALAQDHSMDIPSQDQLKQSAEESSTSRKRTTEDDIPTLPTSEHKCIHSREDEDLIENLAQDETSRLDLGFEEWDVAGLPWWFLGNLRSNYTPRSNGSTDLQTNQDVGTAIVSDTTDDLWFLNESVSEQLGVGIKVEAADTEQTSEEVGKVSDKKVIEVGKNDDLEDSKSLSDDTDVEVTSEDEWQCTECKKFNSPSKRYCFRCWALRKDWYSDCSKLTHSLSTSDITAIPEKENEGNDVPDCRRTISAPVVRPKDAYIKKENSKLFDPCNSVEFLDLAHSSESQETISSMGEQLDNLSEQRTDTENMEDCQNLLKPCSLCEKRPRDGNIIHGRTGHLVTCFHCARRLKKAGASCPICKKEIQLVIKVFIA
Target sequence (Q00987 whole entry, looked up): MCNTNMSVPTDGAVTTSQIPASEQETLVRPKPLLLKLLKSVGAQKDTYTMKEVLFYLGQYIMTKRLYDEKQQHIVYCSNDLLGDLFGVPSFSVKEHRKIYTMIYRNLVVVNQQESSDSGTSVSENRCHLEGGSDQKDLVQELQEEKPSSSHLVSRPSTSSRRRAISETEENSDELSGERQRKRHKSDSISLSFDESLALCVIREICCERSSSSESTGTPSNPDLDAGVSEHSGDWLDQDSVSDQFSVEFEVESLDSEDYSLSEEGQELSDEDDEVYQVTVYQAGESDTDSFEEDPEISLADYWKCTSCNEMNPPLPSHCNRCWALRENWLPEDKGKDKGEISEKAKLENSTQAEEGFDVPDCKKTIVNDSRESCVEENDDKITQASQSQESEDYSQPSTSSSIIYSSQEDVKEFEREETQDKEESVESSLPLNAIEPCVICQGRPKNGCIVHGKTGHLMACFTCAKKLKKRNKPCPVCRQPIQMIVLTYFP
Rh123 counter: Rhodamine 123 counter-screen of mitochondrial pore hits; isolated mitochondria, membrane potential, Rhodamine 123 fluorescence; shares compounds with MPTP block; 78% of 5,000 active; inhibition, % at 10 µM; in the data active means inhibition above about 22%
MPTP abs DR: dose response confirmation of mitochondrial permeability transition pore inhibitors; shares compounds with MPTP block; isolated mitochondria swelling, absorbance; IC50, µM; 58% of 780 active; in the data active means IC50 below about 20 µM
MPTP counter DR: counter-screen for mitochondrial permeability transition pore inhibitors, dose response; shares compounds with MPTP block; isolated mitochondria counterscreen, fluorescence read-out; IC50, µM; 49% of 780 active; in the data active means IC50 below about 80 µM
Large screens that a line does not name were inactive (follow-up assays come after a bar, where shown). Hits are enriched below; roughly 6.9% of the tested compounds scored in any of these assays.

COc1ccccc1NC(=O)C1CCCN(c2cnccn2)C1 (centres undefined)	none (no result: Beta cell apopt, CSC inhib)
CC1=C(O)C(=O)C(c2c(C)cc(C)c(Br)c2C)=C(O)C1=O	none (no result: Beta cell apopt, SKKanGAS inh, CSC inhib, NR3A LBD binder, Mdm2 MdmX PPI)
O=[N+]([O-])c1cccc(NC(=S)NCCc2ccccc2)c1	MPTP block 95, NR3A LBD binder 33 | Rh123 counter 96
NC(=O)c1ccc(N2CCN(S(=O)(=O)c3ccccc3)CC2)c([N+](=O)[O-])c1	MPTP block 73 (no result: Beta cell apopt, CSC inhib) | Rh123 counter 21
CCn1c(SC(C)C(=O)NCC2CCCO2)nc2ccccc21 (centres undefined)	none (no result: SKKanGAS inh, CSC inhib)
CC(=O)c1cccc(NC(=S)NCCCCc2ccccc2)c1	MPTP block 68 (no result: CSC inhib) | Rh123 counter 81
O=C(Nc1ccc2c(c1)[C@H]1C[C@@H](CC(=O)N3CCOCC3)O[C@@H](CO)[C@H]1O2)C1CCOCC1	none (no result: Beta cell apopt, SKKanGAS inh, CSC inhib, NR3A LBD binder, Mdm2 MdmX PPI)
Cc1ccc(C2C3=C(CC(C)(C)CC3=O)N=C3c4ccccc4C(=O)C32)cc1 (centres undefined)	MPTP block 86 | Rh123 counter 63
O=C(NCc1cccc(Cl)c1)c1cc(COc2ccc3ncccc3c2)on1	MPTP block 105 | Rh123 counter 92
Cc1cc(C)cc(OCC(=O)N2N=C(C(F)(F)F)CC2(O)C(C)(C)C)c1 (centres undefined)	MPTP block 57 | Rh123 counter 43
N#C/C(=C\c1cccn1S(=O)(=O)c1cccc(C#N)c1)S(=O)(=O)c1ccc(F)cc1	none (no result: Beta cell apopt, SKKanGAS inh, CSC inhib, NR3A LBD binder, Mdm2 MdmX PPI)
COc1ccc(N2CCN(S(=O)(=O)c3ccc4c(c3)CCCC4)CC2)c([N+](=O)[O-])c1	MPTP block 79 | Rh123 counter 79
O=C(/C=C/c1ccccc1)C1=C(O)C(=O)N(CCO)C1c1ccc2c(c1)OCO2 (centres undefined)	none
N#Cc1cc(NC(=O)c2ccc(Cl)cc2)ccc1Sc1ccccc1	MPTP block 73 (no result: Beta cell apopt, SKKanGAS inh, CSC inhib, NR3A LBD binder, Mdm2 MdmX PPI) | Rh123 counter 96
CC(C)(C)C(=O)Cn1c(=N)n(Cc2ccccc2)c2ccccc21	none
O=C(Nc1ccc(F)cc1)Nc1csc2ccccc12	MPTP block 75, NR3A LBD binder 34 | Rh123 counter 91
Cc1ccc(-c2csc(/C(C#N)=C(\O)CCl)n2)cc1	MPTP block 91 (no result: Beta cell apopt, CSC inhib, Mdm2 MdmX PPI) | Rh123 counter 64
Cn1cc(-c2csc(C(O)(c3ccccc3)C(F)(F)F)n2)cn1 (centres undefined)	none (no result: Beta cell apopt, SKKanGAS inh, CSC inhib, NR3A LBD binder, Mdm2 MdmX PPI)
CC(C)(C)c1ccc(/C=C/C(=O)Nc2ccncc2)cc1	MPTP block 98 | Rh123 counter 92
COc1ccc(CCNC(=O)Nc2ccc3c(c2)OCO3)cc1OC	none
Cn1c(NCC(O)c2ccccc2)nc2c1c(=O)n(Cc1ccc(Cl)cc1)c(=O)n2C (centres undefined)	none
O=C1C2CC=CCC2C(=O)N1c1ccc(N2CCN(c3ccccn3)CC2)c([N+](=O)[O-])c1 (centres undefined)	MPTP block 55 | Rh123 counter 45
CCn1c(CN2CCOCC2)nnc1SCC(=O)Nc1ccccc1Cl	none (no result: CSC inhib)
O=C(COC(=O)c1ncc(Cl)c(Cl)c1Cl)c1ccc(Cl)s1	none
O=C(O)CC1(CC(=O)Nc2nccs2)CCCCC1	none (no result: Beta cell apopt, SKKanGAS inh, CSC inhib, Mdm2 MdmX PPI)
CCc1ccc(S(=O)(=O)NCc2ccc(C(=O)NCCN(Cc3ccccc3)C(C)C)cc2)cc1	MPTP block 97 (no result: Beta cell apopt, SKKanGAS inh, CSC inhib, NR3A LBD binder, Mdm2 MdmX PPI) | Rh123 counter 93
C[C@@H]1CN([C@@H](C)CO)S(=O)(=O)c2ccc(Br)cc2O[C@H]1CN(C)C(=O)C1CCC1	none (no result: Beta cell apopt, SKKanGAS inh, CSC inhib, NR3A LBD binder, Mdm2 MdmX PPI)
COc1ccc(Nc2cc(C)c3c(O)cccc3n2)cc1	none
COc1ccc(CCNc2ncnc3c2oc2ccccc23)cc1OC	MPTP block 97, Beta cell apopt 107 | Rh123 counter 99
COc1cc(/C=N/NC(=O)CC#N)cc(Br)c1O	none
CCOC(=O)c1ccc(NC(=O)CCc2nc(-c3ccccc3)no2)cc1	MPTP block 62 | Rh123 counter 69
CCN1/C(=C\c2ccc3cc(C)ccc3[n+]2CC)Sc2cc(C)c(C)cc21	MPTP block 85, SKKanGAS inh 71 (no result: Beta cell apopt, CSC inhib, Mdm2 MdmX PPI) | Rh123 counter 85
COc1ccc(CNC(=O)c2cccc3c(-c4cccnc4)coc23)cc1OC	MPTP block 99 (no result: Beta cell apopt, SKKanGAS inh, CSC inhib, NR3A LBD binder, Mdm2 MdmX PPI) | Rh123 counter 100
O=C(Nc1ccc(N2CCOCC2)c(S(=O)(=O)Nc2ccccc2Cl)c1)c1ccc(F)cc1	none (no result: SKKanGAS inh)
Cc1cc(NC(=O)CCC(=O)N(CC(=O)NC2CCCC2)c2ccc(Cl)c(Cl)c2)no1	none (no result: CSC inhib)
CC(C)(C)c1cc(C(=O)NNc2cc(C(F)(F)F)ccc2Cl)n(Cc2ccccc2)n1	MPTP block 75, SKKanGAS inh 99, CSC inhib 103 | Rh123 counter 78
Fc1cccc(NC(=S)NCCc2ccccc2)c1	MPTP block 71, NR3A LBD binder 28 | Rh123 counter 87
CC(O)C(NS(=O)(=O)c1ccc(Cl)cc1)C(=O)OCC(=O)c1c[nH]c2ccccc12 (centres undefined)	none
CCOC(=O)c1ccc(-c2cccc(-c3cc(=O)oc4cc(OC)cc(OC)c34)c2)cc1	none (no result: Beta cell apopt, SKKanGAS inh, CSC inhib)
O=S(=O)(c1ccc(F)cc1)c1snnc1-c1ccccc1	none (no result: Mdm2 MdmX PPI)
CC(=C/c1ccccc1)/C=N/NC(=O)c1nnn(-c2nonc2N)c1CN1CCC(C)CC1	none
COc1ccc(NC(=O)NCCCN2CCN(c3cc(C)ccc3C)CC2)cc1	MPTP block 82 | Rh123 counter inactive | MPTP abs DR 15 | MPTP counter DR 39
N#C/C(=C\c1cn(Cc2ccccc2)c2ccccc12)C(=O)NCc1ccco1	none
Cc1ccc(S(=O)(=O)NCC(=O)NC2CC2)cc1	none
Cc1ccc(NC(=O)Nc2cnc3ccccc3c2)cc1	MPTP block 87, NR3A LBD binder 27 | Rh123 counter 71
CCC(C(=O)OCC(=O)Nc1cccc(C(C)=O)c1)c1ccccc1 (centres undefined)	none
CCOC(=O)[C@@H]1[C@H]2COc3ccccc3[C@@H]2N2C(=O)N(c3cccc(Cl)c3)C(=O)[C@@]12C	MPTP block 88 | Rh123 counter 100
Cc1cc(C)n(CCNC(=O)c2cc(COc3ccc4ncccc4c3)on2)n1	MPTP block 63 | Rh123 counter 37
O=C1C=C(c2ccc(Oc3ccccc3)cc2)C[C@@H](c2ccc(F)cc2)C1	none (no result: SKKanGAS inh)
O=C(Nc1ccc(F)cc1)Nc1ccccc1N1CCCCC1	MPTP block 85 | Rh123 counter 77
O=C(N/C(=C\c1ccc(Br)cc1)C(=O)N1CCCC1)c1ccccc1F	none
COC(=O)c1c(NC(=O)C2CCCCC2)sc2c1CC(C)(C)NC2(C)C	MPTP block 67 | Rh123 counter inactive | MPTP abs DR 6.2 | MPTP counter DR inactive
Cc1ccccc1NS(=O)(=O)c1cc(C(=O)Nc2cccc([N+](=O)[O-])c2)ccc1C	MPTP block 98, NR3A LBD binder 24 | Rh123 counter 78
CCCCCCCCCC[n+]1cccc2c3ccccc3ccc21	MPTP block 96, SKKanGAS inh inconclusive (no result: Beta cell apopt, CSC inhib, Mdm2 MdmX PPI) | Rh123 counter 97
CC(C)COc1ccc(C/C(N)=N/n2cnnc2)cc1	MPTP block 66 | Rh123 counter 54
CC(=O)c1ccc(OCc2cc(C(=O)N3CCC(c4ccncc4)CC3)no2)cc1	MPTP block 96 | Rh123 counter 87
COc1ccc(N2CCN(C(=O)C(Cc3ccccc3)NC(=O)c3ccccc3)CC2)cc1 (centres undefined)	none (no result: Beta cell apopt, SKKanGAS inh, CSC inhib, Mdm2 MdmX PPI)
Cc1ccc(N=Cc2cc(Cc3ccccc3Cl)cc([N+](=O)[O-])c2O)c(O)c1	MPTP block 84, SKKanGAS inh inconclusive | Rh123 counter 53
